# According to PubChem BioAssay AID624298 (National Center for Advancing Translational Sciences (NCATS), 2012):
# Records with an inconclusive call do not appear. Calls of active or inactive are those of the source. Calls follow the shape of the dose curve; as a rule, active = well fitted activation curve with a large enough effect; inconclusive = small, poorly fitted or top-dose-only effect; inactive = no such curve, though single readings can be large or run the other way.
# Assay: Activators of T cell receptors: Hit Validation; as to activation: 0% is about no effect
# Details: primary human leukocytes, cytokine release by HTRF, 48 h, TCR-stimulated with anti-CD3 beads; series mostly up to 46.1 µM; activation: at the top concentration
# In short: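 Readout is IL-2 secretion by HTRF, measured after 48 hr in which primary human leukocytes received compound together with a-CD3 beads as the only TCR stimulus.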
# Potency is read from the fitted curve at half-maximal effect.
SMILES,activation,Potency
CN(C)c1ccc(NC(=O)COC(=O)CNC(=O)c2cccs2)cc1,-40.9% (inactive),–
COc1ccc(-n2c(=O)[nH]cc(C(=O)Nc3ccc4c(c3)OCO4)c2=O)cc1OC,-5.9% (inactive),–
Cc1cc(=O)[nH]c(N/N=C/c2cccs2)n1,12.7% (inactive),–
Cc1ccc(NC(=S)c2ccc(N(C)C)cc2)cc1,2.2% (inactive),–
Cc1cccc(NC(=O)c2sc3nc(N)c(C#N)cc3c2N)c1,2.08% (inactive),–
CN(C)c1ccc(N/C(N)=N/c2nc(C(F)(F)F)cc(C(F)(F)F)n2)cc1,4.85% (inactive),–
CC(=O)NC(CC(=O)O)C(=O)O (stereo not given),-17% (inactive),–
CCOc1ccc(/C=N/NC(=O)c2ccc(O)cc2)cc1CN1CC2CC(C1)c1cccc(=O)n1C2 (stereo not given),14.2% (inactive),–
COc1ccc(S(=O)(=O)Nc2ccc3cn[nH]c3c2)cc1[N+](=O)[O-],-4.82% (inactive),–
CN(C)CCC[C@]1(c2ccc(F)cc2)OCc2cc(C#N)ccc21,10.7% (inactive),–
CCN(CC)c1ccc2nc3ccccc3[n+](CC)c2c1,–,4.99 µM (active)
O=C(CCOc1ccccc1)Nc1ccc(S(=O)(=O)Nc2ncccn2)cc1,-10.8% (inactive),–
Cc1ccc(C(=O)NCCc2nnc3ccc(SCC(=O)N4CCCCC4)nn23)cc1,7.71% (inactive),–
CC(=O)Nc1ccc(C(=O)OCC(=O)N(c2ccccc2)C2CCS(=O)(=O)C2)cc1 (stereo not given),4% (inactive),–
CN(CC(=O)Nc1ccc(N2CCOCC2)cc1)C(=O)c1ccc(CS(C)(=O)=O)cc1,6.41% (inactive),–
COc1ccc(CN(C)C(C)C(=O)N(C)CC(=O)Nc2ccc(C)cc2)cc1F (stereo not given),1.21% (inactive),–
CC(=O)c1cccc(NC(=O)C(C)OC(=O)c2cccc(S(=O)(=O)N3CCN(C)CC3)c2)c1 (stereo not given),8.26% (inactive),–
CSCCC(NC(=O)c1ccco1)C(=O)NCC1CCCO1 (stereo not given),-4.79% (inactive),–
C[C@@H]1O[C@@H](O[C@H]2[C@H](Oc3cc(O)c4c(c3)O[C@H](c3ccc(O)cc3)CC4=O)O[C@H](CO)[C@@H](O)[C@@H]2O)[C@H](O)[C@H](O)[C@H]1O,-5.16% (inactive),–
COc1ccc(OC)c(NC(=O)CSc2nc3[nH]c(=O)cc(O)c3s2)c1,10.8% (inactive),–
C/C(=N\NC(=O)COc1ccc([N+](=O)[O-])cc1)c1ccco1,11.5% (inactive),–
Oc1ccc(/C=N\Nc2nncc(-c3ccccc3)n2)cc1,10.3% (inactive),–
Cc1[nH]c2ccccc2c1C(=O)CSc1nnc(C2CC2)o1,4.8% (inactive),–
CC(C)(C)CC(=O)N1CCN(c2ccc(S(=O)(=O)N3CCOCC3)cc2[N+](=O)[O-])CC1,3.63% (inactive),–
N#Cc1ccc(CN2CCN(C(=O)c3cc(Cl)c4c(c3)OCCO4)CC2)cc1,12.1% (inactive),–
Cc1ccc(S(=O)(=O)NC23CC4CC(CC(C4)C2)C3)cc1,4.65% (inactive),–
CCOC(=O)c1c(NC(=O)c2ccc(N3C(=O)C4C5C=CC(C5)C4C3=O)cc2)sc2c1CCCC2 (stereo not given),-5.99% (inactive),–
CCOC(=O)c1sc(NC(=O)C2CC(=O)N(c3ccc4c(c3)OCCO4)C2)nc1C (stereo not given),-1.08% (inactive),–
CCC(=C/c1sc2ccc3ccccc3c2[n+]1C)/C=C1\Sc2ccc3ccccc3c2N1C,–,9.96 µM (active)
COc1ccc(C(=O)Nc2cccc(NC(C)=O)c2)cc1OC,-37.1% (inactive),–
